# Laboratory results taken from PubChem BioAssay AID652023 (National Center for Advancing Translational Sciences (NCATS), 2013).
# Some of the results follow. Inconclusive results are not listed. Activity calls are given as the source filed them. Calls come from the whole dose curve; as a rule, active = well fitted inhibition curve with a large enough effect; inconclusive = small, poorly fitted or top-dose-only effect; inactive = flat fitted curve, though single readings scatter.
# Target: Thioredoxin reductase 1, cytoplasmic (Rattus norvegicus) (UniProt O89049)
# Experiment: qHTS Assay for Inhibitors of Mammalian Selenoprotein Thioredoxin Reductase 1 (TrxR1): Hit Validation in Primary Screen
# Conditions: recombinant TrxR1, NADPH fluorescence consumption, selenite substrate
# Text: The selenoprotein thioredoxin reductase (TrxR; EC 1.8.1.9) is a FAD containing homodimeric pyridine nucleotide-disulfide oxidoreductase with many cellular roles. Together with NADPH and its prime substrate thioredoxin (Trx), the enzyme forms the core of the Trx system. The mammalian Trx system exerts a wide spectrum of functions including redox regulation, antioxidant defense, regulation of transcription factors as well as support of cell growth and replication. Many of these functions involve the reduction of Trx, which may subsequently reduce a number of different substrates including ribonucleotide reductase, peroxiredoxins or NFkB. […]
# Assay protocol: 2 uL of reagents (buffer in column 4 as negative control and 90 nM rTrxR1 in columns 1-3 and 5-48) were dispensed into Greiner black solid-bottom 1,536-well assay plates, followed by 1 uL of NADPH (400 uM final concentration) to each well. […] The plate was immediately transferred to a ViewLux high-throughput CCD imager (PerkinElmer), wherein kinetic measurements of NADPH fluorescence (Ex 340 nm, Em 450 nm) were acquired (8 minute kinetic read). Read 1 was utilized to assess the capacity of a compound to serve as an rTrxR1 substrate, i.e. a decrease in NADPH fluorescence compared to the no-compound background is an indication of a substrate behavior for that particular compound. […]
# Sequence of Thioredoxin reductase 1, cytoplasmic (Rattus norvegicus) (O89049 whole entry, looked up): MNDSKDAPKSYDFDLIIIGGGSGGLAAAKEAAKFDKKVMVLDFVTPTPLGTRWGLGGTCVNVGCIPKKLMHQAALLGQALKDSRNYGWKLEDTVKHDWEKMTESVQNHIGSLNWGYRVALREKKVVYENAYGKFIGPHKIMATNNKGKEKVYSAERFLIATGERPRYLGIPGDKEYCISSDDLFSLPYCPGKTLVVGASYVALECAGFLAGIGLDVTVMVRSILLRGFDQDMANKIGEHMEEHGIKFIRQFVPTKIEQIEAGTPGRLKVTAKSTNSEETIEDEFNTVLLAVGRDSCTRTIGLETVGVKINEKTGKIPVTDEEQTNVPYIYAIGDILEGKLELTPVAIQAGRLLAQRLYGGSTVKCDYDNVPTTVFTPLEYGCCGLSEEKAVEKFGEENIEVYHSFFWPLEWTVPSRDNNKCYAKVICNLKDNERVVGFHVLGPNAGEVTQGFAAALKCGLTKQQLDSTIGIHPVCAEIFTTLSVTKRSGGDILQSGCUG
compound,measurement,value
COc1ccc(-c2nc(CS(=O)CC(=O)N3CCC4(CC3)OCCO4)c(C)o2)cc1 (stereo unspecified),Potency,7.52 µM (active)
